Experimental data taken from ChEMBL document CHEMBL3988442, “University of Dundee, Small-Polar-MMV Screening Library” (2021).
For some assays here: Entries with a potency or affinity are not part of this list.

Key:
Design in all cases: scale not given: direction of the effect not stated beside the values
[1] = target: Protein translocase subunit SecA (Escherichia coli (strain K12)) (UniProt P10408); assay: Assay to Identify E. coli SecA ATPase Inhibitors; type: functional; settings: 30 µM
[2] = target: T1, Ubiquitin-activating enzyme e1, putative (Leishmania donovani (strain BPK282A1)) (UniProt E9BSI1); assay: Leishmania donovani Ubiquitin Activating Enzyme (LdE1); type: functional; settings: 30 µM
T1 sequence (whole entry): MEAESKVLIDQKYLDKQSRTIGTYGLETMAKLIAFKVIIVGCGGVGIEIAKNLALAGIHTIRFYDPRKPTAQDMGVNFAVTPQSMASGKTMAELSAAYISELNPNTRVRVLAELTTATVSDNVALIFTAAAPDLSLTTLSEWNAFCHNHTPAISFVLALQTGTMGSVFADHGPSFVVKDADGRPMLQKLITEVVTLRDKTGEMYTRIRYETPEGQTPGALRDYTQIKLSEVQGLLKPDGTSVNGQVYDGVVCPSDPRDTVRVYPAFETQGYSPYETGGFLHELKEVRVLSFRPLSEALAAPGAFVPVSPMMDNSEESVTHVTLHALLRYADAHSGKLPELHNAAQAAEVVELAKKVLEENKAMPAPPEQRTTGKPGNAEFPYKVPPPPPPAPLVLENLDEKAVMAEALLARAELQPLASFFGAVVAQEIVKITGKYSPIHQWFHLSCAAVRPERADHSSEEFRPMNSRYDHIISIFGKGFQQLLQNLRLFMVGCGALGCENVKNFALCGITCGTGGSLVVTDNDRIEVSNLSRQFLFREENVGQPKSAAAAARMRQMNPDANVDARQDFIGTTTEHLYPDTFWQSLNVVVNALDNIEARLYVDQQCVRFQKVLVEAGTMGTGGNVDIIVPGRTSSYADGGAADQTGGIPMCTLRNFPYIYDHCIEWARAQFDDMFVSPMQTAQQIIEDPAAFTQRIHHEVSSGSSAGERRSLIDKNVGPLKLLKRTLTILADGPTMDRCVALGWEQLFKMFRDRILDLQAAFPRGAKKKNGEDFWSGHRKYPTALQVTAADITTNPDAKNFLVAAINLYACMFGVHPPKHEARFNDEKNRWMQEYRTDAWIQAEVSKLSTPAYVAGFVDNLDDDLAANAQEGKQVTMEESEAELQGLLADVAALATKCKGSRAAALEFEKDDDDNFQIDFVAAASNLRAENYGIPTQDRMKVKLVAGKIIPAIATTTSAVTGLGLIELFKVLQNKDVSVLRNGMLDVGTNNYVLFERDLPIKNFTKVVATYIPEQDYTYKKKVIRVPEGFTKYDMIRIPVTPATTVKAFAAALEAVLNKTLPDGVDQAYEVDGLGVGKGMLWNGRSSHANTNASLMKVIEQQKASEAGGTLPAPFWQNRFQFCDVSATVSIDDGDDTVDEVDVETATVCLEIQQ

[3] = target: AMP-activated protein kinase, AMPK (Homo sapiens) (UniProt P54646+O43741+P54619+Q9UGJ0+Q9Y478+Q13131+Q9UGI9); assay: AMP-dependent Kinase enzyme assay. An in vitro enzyme assay that detects ADP turnover that is directly proportional to AMPK activity. This uses naive AMPK that is activated during the assay with MK-8722; type: functional; settings: 30 µM
[4] = target: Sialic acid-binding Ig-like lectin 9 (Homo sapiens) (UniProt Q9Y336); assay: Hs-Siglec9 ALPHAscreen SOP 20170721; settings: 10 µM
Sialic acid-binding Ig-like lectin 9 (Homo sapiens), sequence (Q9Y336 whole entry): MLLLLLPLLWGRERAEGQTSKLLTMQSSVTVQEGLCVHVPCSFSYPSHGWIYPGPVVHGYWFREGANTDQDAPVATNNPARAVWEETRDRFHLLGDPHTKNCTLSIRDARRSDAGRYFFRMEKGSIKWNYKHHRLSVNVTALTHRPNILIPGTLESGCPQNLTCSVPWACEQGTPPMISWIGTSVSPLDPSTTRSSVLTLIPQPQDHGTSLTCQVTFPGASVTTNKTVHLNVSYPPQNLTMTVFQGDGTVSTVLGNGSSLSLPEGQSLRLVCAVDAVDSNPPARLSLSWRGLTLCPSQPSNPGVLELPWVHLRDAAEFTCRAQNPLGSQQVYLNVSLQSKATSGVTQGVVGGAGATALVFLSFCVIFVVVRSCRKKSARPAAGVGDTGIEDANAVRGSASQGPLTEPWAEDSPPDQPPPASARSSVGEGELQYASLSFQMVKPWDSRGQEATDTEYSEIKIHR

Trypanosoma cruzi = assay: Trypanosoma cruzi phosphomannomutase and mannose-1-phosphate guanylyltransferase assay; type: functional; settings: 10 µM
[5] = target: T2, Arginase-2, mitochondrial (Homo sapiens) (UniProt P78540); assay: in vitro enzyme assay to detect the production of urea directly proportional to the activity of Arginase II; type: functional; settings: 33.3 µM; further: in the data most compounds retested in dose-response had high values
T2 sequence (whole entry): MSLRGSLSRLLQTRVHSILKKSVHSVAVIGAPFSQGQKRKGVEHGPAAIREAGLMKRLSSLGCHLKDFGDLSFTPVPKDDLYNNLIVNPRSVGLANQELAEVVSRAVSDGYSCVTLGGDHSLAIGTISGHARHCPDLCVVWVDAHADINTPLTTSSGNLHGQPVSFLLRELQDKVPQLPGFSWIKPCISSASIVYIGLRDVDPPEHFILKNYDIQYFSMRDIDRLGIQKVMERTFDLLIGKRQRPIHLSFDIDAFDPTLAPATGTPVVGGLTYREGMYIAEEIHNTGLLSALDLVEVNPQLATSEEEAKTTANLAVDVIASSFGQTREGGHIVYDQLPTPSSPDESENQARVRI

[6] = target: T3, Proteasome subunit beta (Trypanosoma cruzi) (UniProt O96673); assay: Trypanosoma cruzi proteasome chymotrypsin-like activity (TcProtChymo) assay.; further: in the data most compounds retested in dose-response had high values; type: functional; settings: 9.37 µM
T3 sequence (whole entry): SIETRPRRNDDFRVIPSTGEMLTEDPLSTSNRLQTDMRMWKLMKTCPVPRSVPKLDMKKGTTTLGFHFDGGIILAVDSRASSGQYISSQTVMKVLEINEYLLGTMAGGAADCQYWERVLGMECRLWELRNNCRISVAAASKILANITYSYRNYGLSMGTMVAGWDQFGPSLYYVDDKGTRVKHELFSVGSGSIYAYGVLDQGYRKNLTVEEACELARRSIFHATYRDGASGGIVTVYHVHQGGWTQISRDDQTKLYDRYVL

Homo sapiens = organism: Homo sapiens; assay: To identify inhibition of the IFN signalling (Jak-Stat) pathway via expression of an eGFP reporter gene under the control of an IFN-stimulated response element (ISRE) containing MxA promoter.; type: functional; settings: 30 µM
[7] = target: T4, Tyrosyl-tRNA synthetase, putative (Trypanosoma cruzi (strain CL Brener)) (UniProt Q4DSP6); assay: Trypanosoma cruzi tyrosyl tRNA synthetase (TcYRS) _High Tyrosine SOP; type: functional; settings: 30 µM; further: in the data most compounds retested in dose-response had high values
T4 sequence (whole entry): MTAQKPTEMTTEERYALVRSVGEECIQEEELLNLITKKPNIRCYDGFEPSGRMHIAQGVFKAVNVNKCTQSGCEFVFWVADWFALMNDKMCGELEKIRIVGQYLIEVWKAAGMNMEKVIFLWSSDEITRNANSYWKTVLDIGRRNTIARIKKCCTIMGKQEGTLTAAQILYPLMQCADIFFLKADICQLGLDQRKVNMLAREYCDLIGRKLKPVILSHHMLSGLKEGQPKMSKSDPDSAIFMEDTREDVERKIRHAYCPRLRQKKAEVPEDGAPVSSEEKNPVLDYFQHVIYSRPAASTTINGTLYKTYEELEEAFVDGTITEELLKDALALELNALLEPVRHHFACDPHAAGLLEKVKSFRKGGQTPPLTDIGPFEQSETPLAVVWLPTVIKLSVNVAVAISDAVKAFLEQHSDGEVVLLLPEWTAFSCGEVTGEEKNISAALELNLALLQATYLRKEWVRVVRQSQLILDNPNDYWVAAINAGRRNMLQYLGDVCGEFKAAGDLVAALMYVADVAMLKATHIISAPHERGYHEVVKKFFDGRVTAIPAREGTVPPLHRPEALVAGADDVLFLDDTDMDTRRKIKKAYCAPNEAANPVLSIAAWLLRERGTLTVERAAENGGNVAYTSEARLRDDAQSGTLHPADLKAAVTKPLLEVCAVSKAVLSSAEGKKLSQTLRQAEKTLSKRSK

[8] = target: T4, Tyrosyl-tRNA synthetase, putative (Trypanosoma cruzi (strain CL Brener)); assay: Trypanosoma cruzi tyrosyl tRNA synthetase (TcYRS) SOP; type: functional; settings: 30 µM
[9] = target: Chromo domain-containing protein 1 (Saccharomyces cerevisiae (strain ATCC 204508 / S288c) (Baker's yeast)) (UniProt P32657); assay: ScCHD-1 Enzyme Inhibition Assay; type: functional; settings: 30 µM; further: in the data most compounds retested in dose-response had high values
Chromo domain-containing protein 1 (Saccharomyces cerevisiae (strain ATCC 204508 / S288c) (Baker's yeast)), sequence (P32657 whole entry, the tested form may be a part): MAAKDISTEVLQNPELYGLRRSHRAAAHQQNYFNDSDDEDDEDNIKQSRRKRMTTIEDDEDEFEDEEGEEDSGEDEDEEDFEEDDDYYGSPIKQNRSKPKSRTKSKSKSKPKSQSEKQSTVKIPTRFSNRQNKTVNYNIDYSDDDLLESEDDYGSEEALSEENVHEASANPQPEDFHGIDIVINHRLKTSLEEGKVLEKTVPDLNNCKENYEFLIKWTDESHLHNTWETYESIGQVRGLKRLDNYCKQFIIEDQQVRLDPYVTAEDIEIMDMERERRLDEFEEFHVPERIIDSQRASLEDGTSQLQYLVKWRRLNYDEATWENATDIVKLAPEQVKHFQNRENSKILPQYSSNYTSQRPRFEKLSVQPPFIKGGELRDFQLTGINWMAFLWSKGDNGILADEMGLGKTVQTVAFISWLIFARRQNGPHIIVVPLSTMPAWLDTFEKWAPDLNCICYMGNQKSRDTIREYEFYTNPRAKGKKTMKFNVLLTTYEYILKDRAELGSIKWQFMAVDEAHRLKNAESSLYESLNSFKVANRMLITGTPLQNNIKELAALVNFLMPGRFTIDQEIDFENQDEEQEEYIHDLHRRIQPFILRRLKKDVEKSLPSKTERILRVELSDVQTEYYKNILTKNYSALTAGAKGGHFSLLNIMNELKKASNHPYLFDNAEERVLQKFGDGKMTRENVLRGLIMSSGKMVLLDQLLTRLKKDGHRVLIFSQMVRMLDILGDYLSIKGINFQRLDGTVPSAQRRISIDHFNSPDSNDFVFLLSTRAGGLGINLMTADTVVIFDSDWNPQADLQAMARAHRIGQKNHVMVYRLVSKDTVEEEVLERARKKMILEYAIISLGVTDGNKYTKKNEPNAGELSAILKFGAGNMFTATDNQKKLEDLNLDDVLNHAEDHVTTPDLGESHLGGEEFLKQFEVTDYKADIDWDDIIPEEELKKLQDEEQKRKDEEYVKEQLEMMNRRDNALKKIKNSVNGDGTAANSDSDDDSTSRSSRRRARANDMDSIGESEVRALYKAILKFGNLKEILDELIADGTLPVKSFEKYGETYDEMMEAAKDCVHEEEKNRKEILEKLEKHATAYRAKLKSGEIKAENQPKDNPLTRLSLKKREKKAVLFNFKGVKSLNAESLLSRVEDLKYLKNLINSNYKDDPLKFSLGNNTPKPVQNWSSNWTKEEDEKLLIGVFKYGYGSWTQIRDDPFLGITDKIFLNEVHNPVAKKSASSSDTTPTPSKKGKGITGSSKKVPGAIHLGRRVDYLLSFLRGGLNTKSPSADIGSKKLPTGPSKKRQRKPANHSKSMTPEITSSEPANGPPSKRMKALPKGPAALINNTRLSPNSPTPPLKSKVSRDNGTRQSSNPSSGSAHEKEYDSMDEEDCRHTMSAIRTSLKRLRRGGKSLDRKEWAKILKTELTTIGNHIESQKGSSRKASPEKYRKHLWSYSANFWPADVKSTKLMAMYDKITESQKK

Protein translocase subunit SecA (Escherichia coli (strain K12)), sequence (P10408 whole entry): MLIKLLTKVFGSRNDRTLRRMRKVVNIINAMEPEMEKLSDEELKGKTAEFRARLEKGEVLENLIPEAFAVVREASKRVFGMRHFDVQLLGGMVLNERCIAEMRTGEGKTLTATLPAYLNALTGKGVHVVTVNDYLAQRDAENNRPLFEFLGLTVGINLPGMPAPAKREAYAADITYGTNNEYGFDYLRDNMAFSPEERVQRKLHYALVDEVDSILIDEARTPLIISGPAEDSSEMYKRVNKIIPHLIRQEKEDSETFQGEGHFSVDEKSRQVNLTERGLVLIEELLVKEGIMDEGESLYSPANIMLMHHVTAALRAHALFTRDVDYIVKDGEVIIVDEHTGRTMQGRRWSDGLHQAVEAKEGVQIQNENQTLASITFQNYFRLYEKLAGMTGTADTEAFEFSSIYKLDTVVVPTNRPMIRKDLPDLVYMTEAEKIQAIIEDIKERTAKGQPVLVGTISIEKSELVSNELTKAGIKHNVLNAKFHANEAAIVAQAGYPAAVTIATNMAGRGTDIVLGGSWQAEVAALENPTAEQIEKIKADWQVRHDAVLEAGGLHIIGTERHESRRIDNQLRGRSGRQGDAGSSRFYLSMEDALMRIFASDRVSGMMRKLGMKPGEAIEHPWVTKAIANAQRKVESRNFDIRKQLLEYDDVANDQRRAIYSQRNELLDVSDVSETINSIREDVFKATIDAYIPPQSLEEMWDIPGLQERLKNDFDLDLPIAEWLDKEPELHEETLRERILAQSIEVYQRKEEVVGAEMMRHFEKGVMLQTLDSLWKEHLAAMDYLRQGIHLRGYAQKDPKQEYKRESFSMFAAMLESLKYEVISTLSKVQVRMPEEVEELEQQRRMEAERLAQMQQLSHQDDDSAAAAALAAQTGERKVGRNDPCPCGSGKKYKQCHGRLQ

| SMILES | Percent Effect [1] [%] | Percent Effect [2] [%] | Percent Effect [3] [%] | Percent Effect [4] [%] | Percent Effect (Trypanosoma cruzi) [%] | Percent Effect [5] [%] | Percent Effect [6] [%] | Percent Effect (Homo sapiens) [%] | Percent Effect [7] [%] | Percent Effect [8] [%] | Percent Effect [9] [%] |
| --- | --- | --- | --- | --- | --- | --- | --- | --- | --- | --- | --- |
| Cc1nc(CCC(=O)NC2CCC2)cc(C2CCNCC2)n1 | -4.77 | 26.7 | -4.67 | -2.25 | 6.1 | -4.43 | 4.67 | 3.41 | 4.25 | 19.2 | -7.72 |
| Cc1cccc(CN2C[C@@H]3COC[C@]3(COc3ccc(C#N)cn3)C2)n1 | -2.98 | -8.22 | -1.47 | 2.28 | 10.1 | -1.2 | 3.34 | 4.74 | 0 | 8.64 | -0.121 |
| COCCCN(C)Cc1nc2c(cnn2C)c(=O)[nH]1 | -5.54 | 21.1 | -0.426 | -2.13 | 7.75 | 3.96 | 18.4 | -3.84 | 2.46 | 25.9 | -9.74 |
| Cn1nc(C2CCCN(Cc3cccc(F)c3)C2)c2nccnc21 (stereo unspecified) | -3.38 | 9.46 | 9.97 | 14.6 | 6.13 | -1.62 | 9.05 | 13.8 | 2.15 | 16.9 | -15.8 |
| Cc1nc(C)n(CC2CCCN(CCOc3cccc(C#N)c3)C2)n1 (stereo unspecified) | 1.74 | 21.6 | 7.7 | 4.91 | -8.4 | 24.9 | 11.2 | 17.4 | 0.493 | -1.24 | -4.16 |
| COC(=O)CCNC(=O)c1ccoc1CN1c2ccccc2CC1C (stereo unspecified) | -4.57 | 0 | 6.85 | 8.39 | 1.98 | -18.4 | 19.9 | 9.3 | 6.25 | 3.7 | -2.6 |
| COc1ccc(C(C(=O)O)N2CCCN(C3CCCC3)CC2)cc1OC (stereo unspecified) | -8.69 | 0 | -2.66 | -4.35 | -3.81 | -2.23 | -0.429 | 16 | -9.68 | -1.24 | -4.58 |
| NC(=O)c1ccc2c(c1)nc1n2CCN(Cc2ccccc2)C1 | -6.79 | 15.8 | 5.45 | 5.68 | 3.8 | -20.1 | 12 | 5.05 | 4.25 | 10.4 | 6.79 |
| CN(Cc1ccccc1Br)C(=O)Cn1nc(-c2ccc(F)cc2)oc1=O | 2.65 | -5.26 | 0.817 | -11.8 | -6.33 | 10.7 | 10.8 | 10 | -24.5 | -28.6 | -1.2 |
| CCN1CC2(CCN(CCOCCO)CC2)CC(c2ccccc2)C1=O (stereo unspecified) | -1.44 | 8 | -14.6 | 3.65 | 0.292 | -3.12 | 15.2 | 14.3 | 2.73 | 8.64 | -6.05 |
| O=C(NCCn1ccc(-c2ccccn2)n1)c1ccncc1 | -1.48 | 8.22 | -7.04 | 17.5 | 6.46 | -3.18 | 9.94 | 4.13 | 2.15 | 10 | -3.21 |
| C1CC(CN2CCO[C@H]3[C@H](OCC4CC4)CC[C@@H]32)CCO1 | -7.62 | 2.7 | -2.6 | -1.5 | -2.93 | 2.08 | 16.3 | 7.72 | 5.94 | 3.66 | -1.93 |
| CC(C)N1CCn2c(nc3cc(C(N)=O)ccc32)C1 | -8.72 | 12 | -4.63 | 7.53 | 0.393 | -8.63 | 8.87 | 2.55 | 2.12 | 12.8 | -11.8 |
| c1cnc(-c2nc(CN3CCOC(Cn4cncn4)C3)cs2)nc1 (stereo unspecified) | -3.88 | 29.7 | -7.99 | -4.32 | -0.66 | -12.8 | 9.91 | 18.1 | 1.48 | 13.6 | -6.92 |
| CN(C)S(=O)(=O)N1C[C@@H](Oc2ccccn2)[C@H]2OCCC[C@H]21 | -3.77 | 10.4 | 5.04 | 3.32 | 0.493 | -3.23 | 8.7 | 24.1 | -4.23 | 8.97 | -11.1 |
| COCC(O)CNC(=O)c1cnc(-c2ccccc2)nc1O (stereo unspecified) | 2.38 | 8.11 | -5.21 | 5.6 | 3.28 | -0.476 | 8.97 | 13.5 | 8.99 | 19.5 | -0.825 |
